How the values were obtained:
Test in all cases: log2 ratio of Biotin-Ahx-Ub-VS probe labelling (fragment/DMSO); higher = less target engagement (more negative = stronger competition), active = hit call of the paper (q ≤ 0.05, log2 ratio ≤ -1)
Conditions in all cases: compound concentration: 200 uM; treatment time: 3 h
[1] = molecular target: T1, USP19 (UniProt O94966)
T1 sequence (whole entry): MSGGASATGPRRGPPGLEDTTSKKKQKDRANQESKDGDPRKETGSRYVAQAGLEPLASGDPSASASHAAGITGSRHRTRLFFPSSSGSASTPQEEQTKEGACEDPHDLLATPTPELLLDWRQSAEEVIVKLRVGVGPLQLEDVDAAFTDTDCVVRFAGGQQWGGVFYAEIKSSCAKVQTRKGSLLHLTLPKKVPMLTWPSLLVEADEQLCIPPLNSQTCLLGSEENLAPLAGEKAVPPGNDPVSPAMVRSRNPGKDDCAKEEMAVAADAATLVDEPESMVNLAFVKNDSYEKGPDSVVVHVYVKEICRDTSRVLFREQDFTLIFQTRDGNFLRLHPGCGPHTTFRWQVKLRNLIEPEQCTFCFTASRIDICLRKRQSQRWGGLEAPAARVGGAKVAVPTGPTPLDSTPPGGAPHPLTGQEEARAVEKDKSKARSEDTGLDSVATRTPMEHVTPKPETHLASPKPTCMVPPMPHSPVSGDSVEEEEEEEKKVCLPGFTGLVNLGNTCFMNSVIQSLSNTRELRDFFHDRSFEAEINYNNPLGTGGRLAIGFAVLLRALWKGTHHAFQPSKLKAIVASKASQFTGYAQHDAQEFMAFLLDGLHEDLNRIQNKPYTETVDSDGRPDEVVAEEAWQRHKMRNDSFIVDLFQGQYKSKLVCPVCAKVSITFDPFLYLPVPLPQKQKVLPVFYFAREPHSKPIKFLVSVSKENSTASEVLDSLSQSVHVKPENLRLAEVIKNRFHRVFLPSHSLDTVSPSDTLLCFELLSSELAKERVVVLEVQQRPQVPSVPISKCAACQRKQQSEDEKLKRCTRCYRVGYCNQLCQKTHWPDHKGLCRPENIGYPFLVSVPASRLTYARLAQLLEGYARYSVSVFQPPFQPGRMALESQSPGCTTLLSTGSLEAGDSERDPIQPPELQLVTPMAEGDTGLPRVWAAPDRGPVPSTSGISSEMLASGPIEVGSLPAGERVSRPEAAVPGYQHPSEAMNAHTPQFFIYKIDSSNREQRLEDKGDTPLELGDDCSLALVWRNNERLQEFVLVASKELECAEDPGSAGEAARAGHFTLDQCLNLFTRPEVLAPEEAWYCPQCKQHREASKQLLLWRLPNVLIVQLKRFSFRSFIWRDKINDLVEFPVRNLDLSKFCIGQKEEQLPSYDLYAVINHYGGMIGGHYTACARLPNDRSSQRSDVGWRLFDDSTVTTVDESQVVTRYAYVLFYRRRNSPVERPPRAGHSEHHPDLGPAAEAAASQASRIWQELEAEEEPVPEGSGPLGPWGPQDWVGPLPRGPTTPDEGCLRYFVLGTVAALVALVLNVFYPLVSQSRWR
In short: (§1)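 Average log2 ratios of fragment over vehicle were obtained by unpaired t-test from global-median-normalised Spectronaut label-free quantities. Proteins with ≥2 unique peptides were included. HEK293T lysate (495 µg per sample) was treated in triplicate with fragment at 200 µM or vehicle for 3 h, then with Biotin-Ahx-Ub-VS at 0.5 µM final for 1 h, and labelled DUBs were NeutrAvidin-enriched and run by diaPASEF LC-MS/MS.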

[2] = molecular target: USP24 (UniProt Q9UPU5)
In short: as §1

[3] = molecular target: T2, USP25 (UniProt Q9UHP3)
T2 sequence (whole entry): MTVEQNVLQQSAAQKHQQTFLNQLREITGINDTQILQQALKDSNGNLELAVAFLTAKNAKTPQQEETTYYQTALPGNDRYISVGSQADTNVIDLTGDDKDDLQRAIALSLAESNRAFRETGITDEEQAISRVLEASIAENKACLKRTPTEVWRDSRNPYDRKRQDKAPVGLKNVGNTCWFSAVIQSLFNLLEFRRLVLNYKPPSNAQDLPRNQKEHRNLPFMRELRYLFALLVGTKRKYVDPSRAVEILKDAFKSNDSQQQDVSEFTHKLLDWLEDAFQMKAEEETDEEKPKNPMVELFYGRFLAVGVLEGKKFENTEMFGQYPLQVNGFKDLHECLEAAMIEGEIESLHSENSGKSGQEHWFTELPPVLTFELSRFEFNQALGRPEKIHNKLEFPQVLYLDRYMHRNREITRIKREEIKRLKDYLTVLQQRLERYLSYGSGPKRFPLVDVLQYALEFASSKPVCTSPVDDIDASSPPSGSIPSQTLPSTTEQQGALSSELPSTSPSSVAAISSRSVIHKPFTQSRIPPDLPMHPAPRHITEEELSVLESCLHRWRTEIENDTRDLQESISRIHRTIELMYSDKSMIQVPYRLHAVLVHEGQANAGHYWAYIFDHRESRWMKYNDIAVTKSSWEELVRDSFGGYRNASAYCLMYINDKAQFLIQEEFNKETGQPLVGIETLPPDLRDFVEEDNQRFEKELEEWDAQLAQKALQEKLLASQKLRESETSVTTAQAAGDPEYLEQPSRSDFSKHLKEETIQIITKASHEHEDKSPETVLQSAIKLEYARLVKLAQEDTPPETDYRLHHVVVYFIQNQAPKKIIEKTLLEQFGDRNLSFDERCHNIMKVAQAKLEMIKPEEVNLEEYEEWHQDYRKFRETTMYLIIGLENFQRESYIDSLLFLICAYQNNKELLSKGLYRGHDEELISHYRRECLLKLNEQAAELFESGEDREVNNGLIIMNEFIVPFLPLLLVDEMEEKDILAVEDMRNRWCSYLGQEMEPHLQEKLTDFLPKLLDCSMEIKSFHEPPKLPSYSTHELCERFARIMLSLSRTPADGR
In short: as §1

[4] = molecular target: T3, USP28 (UniProt Q96RU2)
T3 sequence (whole entry): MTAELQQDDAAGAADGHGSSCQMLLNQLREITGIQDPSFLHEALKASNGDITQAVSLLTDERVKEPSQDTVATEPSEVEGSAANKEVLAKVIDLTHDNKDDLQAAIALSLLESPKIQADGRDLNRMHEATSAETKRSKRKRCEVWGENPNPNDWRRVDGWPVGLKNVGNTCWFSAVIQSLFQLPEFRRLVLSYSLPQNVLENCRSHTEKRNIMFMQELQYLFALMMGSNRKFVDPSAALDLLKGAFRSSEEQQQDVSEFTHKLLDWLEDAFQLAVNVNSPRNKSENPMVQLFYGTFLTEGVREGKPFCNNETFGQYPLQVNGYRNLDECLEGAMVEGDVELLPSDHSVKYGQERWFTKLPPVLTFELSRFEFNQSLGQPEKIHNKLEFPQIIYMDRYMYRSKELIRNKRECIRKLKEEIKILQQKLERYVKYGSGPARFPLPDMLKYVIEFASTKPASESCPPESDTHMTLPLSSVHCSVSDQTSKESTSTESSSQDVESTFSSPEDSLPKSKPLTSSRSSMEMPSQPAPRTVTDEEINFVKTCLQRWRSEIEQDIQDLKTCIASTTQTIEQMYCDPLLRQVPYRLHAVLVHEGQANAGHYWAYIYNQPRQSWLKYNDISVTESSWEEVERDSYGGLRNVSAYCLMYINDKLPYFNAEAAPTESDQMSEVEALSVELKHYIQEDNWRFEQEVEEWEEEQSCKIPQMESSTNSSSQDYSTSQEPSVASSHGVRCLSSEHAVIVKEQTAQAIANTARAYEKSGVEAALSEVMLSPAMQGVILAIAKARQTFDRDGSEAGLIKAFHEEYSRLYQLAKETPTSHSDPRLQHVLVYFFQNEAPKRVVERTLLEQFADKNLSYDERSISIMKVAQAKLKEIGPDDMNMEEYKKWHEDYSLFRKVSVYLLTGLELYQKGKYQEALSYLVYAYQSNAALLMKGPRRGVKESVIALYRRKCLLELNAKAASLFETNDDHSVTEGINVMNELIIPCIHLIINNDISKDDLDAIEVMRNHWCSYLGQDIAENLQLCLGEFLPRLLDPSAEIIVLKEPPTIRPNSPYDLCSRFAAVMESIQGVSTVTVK
In short: as §1

Measured: log2 ratio of Biotin-Ahx-Ub-VS probe labelling

Chain of USP24 (Q9UPU5 whole entry): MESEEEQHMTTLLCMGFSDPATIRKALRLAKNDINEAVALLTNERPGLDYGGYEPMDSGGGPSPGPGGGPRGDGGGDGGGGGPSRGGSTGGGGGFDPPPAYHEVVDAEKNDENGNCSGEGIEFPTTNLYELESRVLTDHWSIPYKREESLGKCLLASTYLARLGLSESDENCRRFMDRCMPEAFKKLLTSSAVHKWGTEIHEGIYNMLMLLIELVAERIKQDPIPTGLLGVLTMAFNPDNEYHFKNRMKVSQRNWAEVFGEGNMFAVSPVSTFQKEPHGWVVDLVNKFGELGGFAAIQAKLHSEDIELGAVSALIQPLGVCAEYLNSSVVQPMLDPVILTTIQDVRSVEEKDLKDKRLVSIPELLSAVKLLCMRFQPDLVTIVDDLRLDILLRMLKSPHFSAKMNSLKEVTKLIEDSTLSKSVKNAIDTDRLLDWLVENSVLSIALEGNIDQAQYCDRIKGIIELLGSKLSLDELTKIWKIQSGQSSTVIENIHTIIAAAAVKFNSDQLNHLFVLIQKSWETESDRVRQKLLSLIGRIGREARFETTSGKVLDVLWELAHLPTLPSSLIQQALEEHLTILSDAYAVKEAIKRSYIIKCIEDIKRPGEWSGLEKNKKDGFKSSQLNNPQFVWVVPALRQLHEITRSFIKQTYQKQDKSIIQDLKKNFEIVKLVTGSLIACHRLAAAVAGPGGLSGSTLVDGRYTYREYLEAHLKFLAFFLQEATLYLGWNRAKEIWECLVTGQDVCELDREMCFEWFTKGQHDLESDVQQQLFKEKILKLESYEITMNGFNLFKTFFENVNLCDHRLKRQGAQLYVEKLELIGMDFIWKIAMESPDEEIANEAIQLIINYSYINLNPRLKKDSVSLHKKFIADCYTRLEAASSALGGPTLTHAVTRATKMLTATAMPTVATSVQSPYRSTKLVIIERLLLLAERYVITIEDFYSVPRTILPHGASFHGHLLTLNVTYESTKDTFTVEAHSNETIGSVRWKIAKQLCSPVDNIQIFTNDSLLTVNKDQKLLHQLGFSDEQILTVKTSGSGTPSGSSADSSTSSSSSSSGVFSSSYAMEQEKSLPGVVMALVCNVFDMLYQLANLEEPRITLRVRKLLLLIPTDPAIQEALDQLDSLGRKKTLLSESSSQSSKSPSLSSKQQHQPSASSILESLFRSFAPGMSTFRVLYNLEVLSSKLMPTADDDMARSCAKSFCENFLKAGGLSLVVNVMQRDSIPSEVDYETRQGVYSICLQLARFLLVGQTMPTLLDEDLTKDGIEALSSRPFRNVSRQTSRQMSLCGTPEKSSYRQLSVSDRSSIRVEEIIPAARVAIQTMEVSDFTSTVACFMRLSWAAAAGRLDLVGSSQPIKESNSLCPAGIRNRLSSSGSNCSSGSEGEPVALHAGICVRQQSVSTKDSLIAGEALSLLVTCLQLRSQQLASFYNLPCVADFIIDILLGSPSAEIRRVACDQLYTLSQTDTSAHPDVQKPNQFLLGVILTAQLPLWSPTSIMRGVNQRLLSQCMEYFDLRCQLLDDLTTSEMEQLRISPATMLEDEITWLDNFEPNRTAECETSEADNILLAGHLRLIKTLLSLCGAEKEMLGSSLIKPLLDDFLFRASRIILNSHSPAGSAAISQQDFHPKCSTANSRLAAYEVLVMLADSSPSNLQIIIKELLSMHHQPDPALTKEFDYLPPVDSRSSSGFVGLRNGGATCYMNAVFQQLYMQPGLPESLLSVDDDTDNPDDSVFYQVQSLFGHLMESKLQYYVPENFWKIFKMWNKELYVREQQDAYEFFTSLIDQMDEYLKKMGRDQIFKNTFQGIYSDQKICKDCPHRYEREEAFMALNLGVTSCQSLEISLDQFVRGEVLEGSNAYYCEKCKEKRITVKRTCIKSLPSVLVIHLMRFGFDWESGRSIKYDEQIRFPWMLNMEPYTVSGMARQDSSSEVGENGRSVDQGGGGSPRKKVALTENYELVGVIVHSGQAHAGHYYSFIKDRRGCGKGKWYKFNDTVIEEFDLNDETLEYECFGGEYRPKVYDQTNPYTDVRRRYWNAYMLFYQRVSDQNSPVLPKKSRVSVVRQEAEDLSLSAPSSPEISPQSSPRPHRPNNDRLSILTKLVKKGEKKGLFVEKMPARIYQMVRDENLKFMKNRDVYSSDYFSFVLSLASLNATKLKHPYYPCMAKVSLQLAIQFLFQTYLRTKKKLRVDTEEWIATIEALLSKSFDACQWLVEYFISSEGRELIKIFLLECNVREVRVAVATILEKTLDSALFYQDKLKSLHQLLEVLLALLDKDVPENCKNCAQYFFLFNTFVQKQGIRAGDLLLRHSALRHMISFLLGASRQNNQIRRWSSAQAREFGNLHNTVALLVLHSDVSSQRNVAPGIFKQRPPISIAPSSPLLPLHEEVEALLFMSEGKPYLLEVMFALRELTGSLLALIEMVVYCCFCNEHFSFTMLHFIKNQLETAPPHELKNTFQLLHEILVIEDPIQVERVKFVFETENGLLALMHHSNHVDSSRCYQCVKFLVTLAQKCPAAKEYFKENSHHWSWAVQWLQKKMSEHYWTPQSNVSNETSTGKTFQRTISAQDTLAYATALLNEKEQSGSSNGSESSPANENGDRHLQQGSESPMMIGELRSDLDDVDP

Cl.Cn1c(CNC(=O)CCl)nc2cccnc21
inactive: [1] -0.0671 | [2] -0.218 | [3] -0.148 | [4] -0.316

From the supplement of paper PMC11732987, “Enantioselective OTUD7B fragment discovery through chemoproteomics screening and high-throughput optimisation” (Communications Chemistry, 2025)
